Laboratory results from PubChem BioAssay (NCI).
About 83,000 compounds went through this panel and 20% of them were active in at least one assay; those are over-represented in the sample as a whole.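 For each line, cells grew in 96-well plates with the test compound present at a single concentration for 48 hours.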 A number with no mark means an inactive call. Activity calls are given as the source filed them. Rule for the calls: active = growth percent below 10; inactive = the rest.

What was measured:
Assay in all cases: NCI-60 one-dose screen, 48 h (100 = growth as untreated, 0 = no growth, -100 = all killed)
Settings in all cases: 10 µM
HCT-15 colon = tested on: HCT-15 colon
HT29 colon = tested on: HT29 colon
SNB-75 CNS = tested on: SNB-75 CNS
SNB-19 CNS = tested on: SNB-19 CNS
U251 CNS = tested on: U251 CNS
PC-3 prostate = tested on: PC-3 prostate
SK-MEL-5 melanoma = tested on: SK-MEL-5 melanoma
UACC-62 melanoma = tested on: UACC-62 melanoma
LOX IMVI melanoma = tested on: LOX IMVI melanoma
SK-MEL-28 melanoma = tested on: SK-MEL-28 melanoma

Row | Compound | growth (HCT-15 colon) | growth (HT29 colon) | growth (SNB-75 CNS) | growth (SNB-19 CNS) | growth (U251 CNS) | growth (PC-3 prostate) | growth (SK-MEL-5 melanoma) | growth (UACC-62 melanoma) | growth (LOX IMVI melanoma) | growth (SK-MEL-28 melanoma)
1 | O=C(Nc1ccc(OCc2nnc(-c3ccccc3)o2)c(F)c1)Nc1ccc(Cl)c(Cl)c1 | 49.4% | 53% | 66.4% | 59.9% | 50.5% | 55.6% | 65.9% | 58% | 54.8% | 73%
2 | Cc1ccc(/C=C2\CN(Cc3cn(CCNc4ccnc5cc(Cl)ccc45)nn3)C/C(=C\c3ccc(C)cc3)C2=O)cc1 | -29.4% (active) | -45.1% (active) | 18.1% | -29.8% (active) | -73.7% (active) | -32.4% (active) | -90.5% (active) | -58.4% (active) | -82.9% (active) | -83.5% (active)
3 | COc1ccc(-c2nnc(COc3ccc(NC(=O)Nc4cccc(C(F)(F)F)c4)cc3F)o2)cc1 | 46.1% | 66.8% | 79.6% | 47.7% | 48.1% | 46.5% | 78.8% | 17.1% | 8.23% (active) | 73.4%
4 | CCOc1ccc2c(c1)CC[C@@H]1[C@@H]2CC[C@]2(C)[C@@H](O)[C@@H](O)C[C@@H]12 | 95% | 109% | 107% | 99% | 95% | 91.2% | 96.8% | 94.4% | 102% | 100%
5 | c1ccc(COCC[P+](c2ccccc2)(c2ccccc2)c2ccccc2)cc1 | 71.9% | 1.21% (active) | -5.5% (active) | 9.79% (active) | 5.43% (active) | -4.87% (active) | -72% (active) | 2.32% (active) | -32.2% (active) | 14.6%
6 | Cc1cc(C(C)(C)CC(C)(C)C)ccc1OCCOCC[N+](C)(C)Cc1ccccc1 | 94.6% | -81.2% (active) | -63.4% (active) | -80.8% (active) | -86.2% (active) | -19.4% (active) | -95.8% (active) | -91.9% (active) | -92.9% (active) | -92% (active)
7 | COC(=O)[C@]12CC[C@@H](C)[C@H](C)[C@@H]1C1=CC[C@@H]3[C@@]4(C)CC(=O)[C@H](O)[C@@]5(C)COC(=C45)C[C@@]3(C)[C@]1(C)CC2 | -69.7% (active) | -61.2% (active) | -32.6% (active) | -54.1% (active) | -88.7% (active) | -32.3% (active) | -97.2% (active) | -75.3% (active) | -80.7% (active) | -41.8% (active)
8 | O=S(=O)(NCCO)c1ccc(OCCOc2ccc(S(=O)(=O)NCCO)cc2)cc1 | 103% | 100% | 95% | 102% | 93.7% | 89.1% | 96.5% | 95.2% | 96.6% | 105%
9 | Cc1nc(Nc2nc3ccccc3o2)nc(-c2cccc([N+](=O)[O-])c2)c1C(=O)Nc1ccc(F)c(Cl)c1 | 15.5% | 6.31% (active) | 17.8% | 11.7% | 3.14% (active) | 6.84% (active) | 0.624% (active) | 17.1% | 0.0269% (active) | 13.2%
10 | CCc1ccc(-c2nnc(COc3ccc(-c4nc5ccccc5[nH]4)cc3OC)o2)cc1 | 52.9% | 61.7% | -27.1% (active) | 84.3% | 23.3% | 54.9% | 80.2% | 91% | 24.5% | 93.5%
11 | O=C(/C=C/c1ccc(Cl)cc1)c1ccc(Br)cc1 | 90.4% | 73.7% | 101% | 99% | 89.4% | 97.4% | 105% | 92.6% | 83.4% | 96.5%
12 | COc1ccc(CSc2nc3cc(OC)c(OC)cc3c(=O)n2-c2ccc(OC)cc2OC)cc1 | 80.6% | 88% | 90.3% | 79.6% | 85.9% | 55.6% | 80.5% | 80.2% | 83.4% | 102%
13 | C#CCNCCN1C(=O)c2ccc3c4c(ccc(c24)C1=O)C(=O)N(CCNCC#C)C3=O | 19.5% | 2.13% (active) | 75.4% | 46% | 29.5% | 47.7% | -81.3% (active) | 16.7% | -3.21% (active) | 83.9%
14 | COc1cc(-c2nc3ccc(C)cc3[nH]2)ccc1OCc1nnc(-c2ccc(CC(C)C)cc2)o1 | 73.8% | 73.3% | 83.9% | 94.6% | 75.6% | 88.1% | 85.7% | 90.3% | 103% | 87.8%
15 | O=c1oc2c3ccc4cnccc4c3[nH]c2c2ccccc12 | 80.9% | -19.7% (active) | 14.1% | 14.6% | -35% (active) | 71.4% | 28.3% | 73.2% | 13.5% | 5.14% (active)
16 | CCCCCCCCCCN=C(c1ccc(N(C)C)cc1)c1ccc(N(C)C)cc1 | 12.9% | 9.42% (active) | 33.1% | 31.8% | 21.3% | 30.7% | 0.192% (active) | 31.7% | 42.1% | 59.7%
17 | COc1cc(-c2nc(-c3nnc(-c4cccnc4)o3)c3ccccn23)cc(OC)c1OC | 111% | 97.4% | 96.7% | 102% | 95% | 101% | 90.7% | 106% | 97.3% | 121%
18 | COc1ccc(-c2nc(-c3ccccc3)c(-c3ccccc3)[nH]2)cc1OC1CCCC1 | 19.8% | 35.5% | 70.5% | 66.4% | 39.1% | 50.1% | 67.7% | 57% | 24.3% | 79.4%
19 | CCOC(=O)c1sc(NC(=O)c2cc(OC)c(OC)c(OC)c2)nc1C | 96.9% | 99.8% | 98.5% | 118% | 106% | 65.1% | 95.6% | 88.5% | 97.3% | 101%
20 | CC(=O)Oc1ccc(C2=Cc3ccc(OC(C)=O)cc3OC2C)cc1 (stereo not given) | 48.4% | 93.7% | 49% | 85.2% | 43.3% | 66.3% | 50.2% | 45% | 44.4% | 62.1%
21 | CCN(Cc1ccccc1)C1CCN(Cc2cc(Br)ccc2O)CC1 | 50.1% | 13.3% | 49.2% | 65.7% | 43.9% | 45.7% | 32.1% | 51.7% | 54.9% | 76.1%
22 | CC(C)C[C@H](NC(=O)Cn1ccc2ccccc2c1=O)B(O)O | 57.9% | 44.7% | 96.8% | 76.8% | 87.6% | 86.9% | 37.9% | 49.8% | 50.6% | 48.7%
23 | O=C(NC1CCN(Cc2ccccc2)CC1)c1cc(-c2ccncc2)nc2ccc(Cl)cc12 | 24.2% | 19.9% | 68.7% | 24.8% | 7.4% (active) | 33.9% | 16% | 7.85% (active) | 15.3% | 46.5%
24 | COc1cc(OC)cc(N2CCN(C(=O)Nc3nc4cc(F)ccc4nc3OC)CC2)c1 | 7.06% (active) | 3.96% (active) | 27.9% | 28.7% | 17.5% | 22.4% | -42.2% (active) | 47.9% | 23.6% | 77.1%
25 | CCCCCCCCCCCC(c1ccccc1)N(C)C (stereo not given) | 95.6% | 86.3% | 89.5% | 95.1% | 95.6% | 78.1% | 97% | 94.9% | 92.7% | 99%
26 | CCC(O)c1ccc(Br)cc1NC(=O)c1cccc(Cl)c1 (stereo not given) | 28.5% | 83.7% | 38.8% | 21.2% | 11.7% | 34.2% | 10.7% | -27.5% (active) | 0.289% (active) | 29.3%
27 | Cc1cccc2c1O/C(=C\c1ncc([N+](=O)[O-])n1C)C2=O | 5.68% (active) | -21% (active) | 8.32% (active) | -5.53% (active) | -17.5% (active) | -22.4% (active) | -92.2% (active) | -66.3% (active) | -39.6% (active) | -17.8% (active)
